Some targets named below: DUSP22; DUSP3; DTX3L; DTX1; EDDM3B; EDF1; ECH1; EEF1B2; EFCAB6.
Holding throughout (test): pooled miR-30 sensor sort-seq; sequence = guide strand
Conditions in all cases: shRNA
Also: reference of the scale not given here.

AATATGTGTCACCTTGTTCTTG returned a sensor-assay potency score (higher = more potent) with DUSP22 of -0.44.

TTCTTTTGAGCCAAAGCCTGGT displayed a sensor-assay potency score (higher = more potent) in the experiment with DUSP3 of -0.51.

TTGAACTCCTGTGTGTCGTTGG came in with a sensor-assay potency score (higher = more potent) with DUSP3 of 0.854.

As to ATATGTGTCACCTTGTTCTTGC, in the experiment with DUSP22, the sensor-assay potency score (higher = more potent) came to 0.858.

In the case of TATGTGATGCCGGAGTCCTTGT, in the experiment with DUSP3, the sensor-assay potency score (higher = more potent) was -1.17.

TACTTAAACTCTATGTTGCTTT: the sensor-assay potency score (higher = more potent) in the experiment with DUSP22 was -0.452.

In the experiment with DTX3L, TTCGATCTCTGATATCTCCTGT came in with a sensor-assay potency score (higher = more potent) of 0.612.

Turning to AGACTTGACGTCCATCTTCTGC, in the experiment with DUSP3, the sensor-assay potency score (higher = more potent) was -1.63.

Sequence TATTCTTTCAATGTCTTGGAAG registered a sensor-assay potency score (higher = more potent) with DTX3L of -0.89.

For the sequence TGTCTAGGTAGCTAGCGTCCGG, the sensor-assay potency score (higher = more potent) with DTX1 was -0.967.

Take TGCTTCTTCTTGGTCTTGCGGC: the sensor-assay potency score (higher = more potent) in the experiment with DTX1 is -0.99.

As to TGAGGTTGAACTCCTGTGTGTC, in the experiment with DUSP3, the sensor-assay potency score (higher = more potent) worked out at 0.0433.

For TTAACGAAAACATAGAGCTTTC, in the experiment with DUSP22, the sensor-assay potency score (higher = more potent) is -0.995.

TAGTTTCTGCAGCTTGGGGATG: the sensor-assay potency score (higher = more potent) with DUSP3 was -1.37.

For the sequence ATACTGATGGACCTCATGCTTC, in the experiment with DUSP22, the sensor-assay potency score (higher = more potent) was -1.22.

On to TTTTTCAACACTCTCTCCTTAG, for which the sensor-assay potency score (higher = more potent) with DTX3L is -0.54.

In turn, TTCCAGGGTATCTCTTTCCTGG showed a sensor-assay potency score (higher = more potent) in the experiment with DTX3L of -0.87.

For the sequence TTCGTCAACAAGTATTTGGTGC, the sensor-assay potency score (higher = more potent) with DTX3L is 0.16.

In the experiment with DUSP22, TCTTCCTTCAGCCACTGCCGAT displayed a sensor-assay potency score (higher = more potent) of -1.53.

Sequence TAGGCGATAACTAGCGTTGGGG yielded a sensor-assay potency score (higher = more potent) in the experiment with DUSP3 of -0.821.

On to TTGCGGTGAACTTCTTCCCGGG, for which the sensor-assay potency score (higher = more potent) in the experiment with DTX1 is -0.0133.

Regarding TTGGGGAGCGGCTATAACCTTC, in the experiment with DUSP3, the sensor-assay potency score (higher = more potent) is -1.39.

For TTCTTTGAAATGTCTTGTCAGG, the sensor-assay potency score (higher = more potent) with DUSP22 was -0.54.

In the experiment with DTX3L, TAGCTCTCCAGCTTCCTTCGTA displayed a sensor-assay potency score (higher = more potent) of 0.0161.

TTGACGTCCATCTTCTGCCGCA: the sensor-assay potency score (higher = more potent) in the experiment with DUSP3 is -0.0981.

In turn, TTTCTTTGAAATGTCTTGTCAG came in with a sensor-assay potency score (higher = more potent) with DUSP22 of -0.0889.

In the experiment with DUSP3, TTCAAAGTAAGCGCTGAGGTTG gave a sensor-assay potency score (higher = more potent) of -0.662.

On to TTGGAAGTCACCACACACCTTC, for which, in the experiment with DTX3L, the sensor-assay potency score (higher = more potent) worked out at 0.463.

On to TTCACAGGAAGCAATCACGAGC, for which the sensor-assay potency score (higher = more potent) with DUSP22 is -0.769.

The sequence TTTGTGGTGAATATCATTCCAA gave a sensor-assay potency score (higher = more potent) in the experiment with DTX3L of -0.425.

Consider TAAAGAGACACATTCTTGCTTC, for which the sensor-assay potency score (higher = more potent) with DTX3L came to 0.883.

TAGAAGTTGGCATTGGTGTTGA had a sensor-assay potency score (higher = more potent) in the experiment with DUSP3 of 0.772.

For TAGTCTGTCATTGAGCTGGCAG, in the experiment with DUSP3, the sensor-assay potency score (higher = more potent) is -0.572.

The sequence TTTGAGAGGATTCTGGACCCAT registered a sensor-assay potency score (higher = more potent) in the experiment with EDDM3B of 0.578.

In turn, TGCAGCTCCTCTGTCTCCCGGT yielded a sensor-assay potency score (higher = more potent) with EDF1 of -0.285.

Turning to AAGCACTCTACCATCTCTCTCC, the sensor-assay potency score (higher = more potent) with ECH1 is -0.152.

TTTCGTGGCCAGGTCCTTCTGC came in with a sensor-assay potency score (higher = more potent) with EDF1 of -0.179.

TTGAATGCTTCTGACGCACTCC registered a sensor-assay potency score (higher = more potent) with EEF1B2 of 0.113.

In turn, ATTTCTTGGAAGTCTCCACATC came in with a sensor-assay potency score (higher = more potent) in the experiment with EDF1 of -1.38.

TTGTCTGGGAACACCCGGCTGA: the sensor-assay potency score (higher = more potent) with ECH1 was 0.142.

On to TTCTCATTGATTTTCGTGGCCA, for which the sensor-assay potency score (higher = more potent) in the experiment with EDF1 is -0.538.

In the experiment with ECH1, TTGTTCATGGCATTCCTCTTGT displayed a sensor-assay potency score (higher = more potent) of 0.382.

TTGAAGGTCTCCTGGTATCGAG displayed a sensor-assay potency score (higher = more potent) with ECH1 of -0.974.

ATCTTTAGGTCTTCTATGCTAT gave a sensor-assay potency score (higher = more potent) with EDDM3B of -0.978.

TTAGACAAGTCTGACCATCTGT: the sensor-assay potency score (higher = more potent) in the experiment with EFCAB6 is 0.537.

As to TTGGGCTGCAGGATGTCCGAAG, in the experiment with ECH1, the sensor-assay potency score (higher = more potent) was -0.857.

For AATAGAATGTTGTTTGTTCTGG, the sensor-assay potency score (higher = more potent) with EDF1 was -0.0468.

As for TCAGCGTCTCTCGAAATCTTGT, the sensor-assay potency score (higher = more potent) with ECH1 was -0.622.

As to TACAGCAGGTTGACCTTGGTGC, in the experiment with ECH1, the sensor-assay potency score (higher = more potent) turned out to be 0.173.

Take TAGAAAGCACTGAATACTCTAC: the sensor-assay potency score (higher = more potent) with EDDM3B is -0.181.

For the sequence TGTTCTTGGTAATAGAATGTTG, in the experiment with EDF1, the sensor-assay potency score (higher = more potent) was -1.17.

TCAATGTAGTTGAAGCTCCTGC displayed a sensor-assay potency score (higher = more potent) in the experiment with EDDM3B of 0.357.

As to AAATCTTGTTGAAGCACTCTAC, the sensor-assay potency score (higher = more potent) with ECH1 was 0.264.

Consider TAAGAGAACATCCACATTCTTC, for which, in the experiment with EFCAB6, the sensor-assay potency score (higher = more potent) was -0.398.

In turn, TCATAGTCCGCGATCACCTGTG showed a sensor-assay potency score (higher = more potent) with EDF1 of 0.11.

The sequence TATCGAGTGATGATGTCACGGA registered a sensor-assay potency score (higher = more potent) in the experiment with ECH1 of -0.0973.

Consider TAAACTGGGAAACTGGGTCAGA, for which, in the experiment with ECH1, the sensor-assay potency score (higher = more potent) is -0.506.

Regarding TTGCTCTGCCGACCTTGCTGGA, the sensor-assay potency score (higher = more potent) in the experiment with EDF1 is -1.14.

TTGGACTTAAGTAGTGCTGTTT had a sensor-assay potency score (higher = more potent) in the experiment with EDDM3B of -0.357.

In turn, TTGACTGGCATCTCGTTCCAGA came in with a sensor-assay potency score (higher = more potent) with EFCAB6 of -0.455.

(Values after the OligoGym collection.)
